KKLEB tox = CF airway cell cytotoxicity counter-screen; hit rate 0.36% among 360,000; KKLEB CF airway cells viability, ATPlite luminescence, overnight; hits give low values; cells stimulated with P. aeruginosa culture filtrate; activity change (cytotoxicity), % at 5 µM; AID 602141;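 active means corrected activity change at or below -50% at 5 µM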
iPSC survival up = increases survival of single human iPS cells; hiPSC single-cell survival, ATPlite luminescence; 100% = ROCK inhibitor wells, 0% = DMSO; survival enhancement, % at 20 µM; hit rate 0.044% among 360,000; AID 602274; in the data active means survival enhancement above about 18%;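 further: cells exposed to compounds for 16 hours before the ATP read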
CF NFkB inh = inhibitors of cystic fibrosis induced NF-kB; hit rate 0.86% among 360,000; KKLEB NF-kB-GFP reporter, PAF-induced, GFP fluorescence overnight; inhibition, % at 5 µM;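 active means at least 50% inhibition at 5 µM, scaled per plate between neutral and stimulator controls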;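 further: PAF is a Pseudomonas aeruginosa culture filtrate used as stimulus; plate controls were PAF-stimulated DMSO wells for no effect and unstimulated DMSO wells for full effect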
HIF-2a inh = HIF-2a inhibition | AID 624352 | 786-0 RCC cells HIF-2a reporter, luciferase luminescence, overnight | inhibition, % at 18.8 µM | hit rate 0.72% among 360,000;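 active means inhibition of the luminescence signal of 40% or more relative to plate controls, in a single-dose primary screen at 18.75 µM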
PPC-1+TRAIL kill = kills PPC-1 cancer cells in the presence of TRAIL | PPC-1 cells + TRAIL, ATPLite viability luminescence | cell killing (% activity), % at 4 µM or 5 µM | AID 1443 | hit rate 0.41% among 220,000;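 active means cell killing above 50% in the first pass at 4 µM, then a duplicate retest at 5 µM averaging 50% or more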;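 further: plate controls were cells with TRAIL plus DMSO for no effect and medium-only wells lacking cells for full effect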
C8 TRAIL sens = caspase-8 TRAIL sensitization. inhibition (viability loss, TRAIL sensitization), % at 10 µM. hit rate 1% among 360,000. AID 624354. NB7+C8 cells + TRAIL, ATPlite viability luminescence;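 active means compounds causing at least 50% loss of cell viability in the single-dose screen, relative to plate controls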
* hit, by the source's call; ! = a repeat was not active. Only some compounds are listed: those with a hit (about 2.2% of all), similar ones and a draw of the others.

Cc1ccc(C(=O)N/N=C\c2cccc(OC(=O)c3cccc(F)c3)c2)cn1 was read as KKLEB tox -2, iPSC survival up -1, CF NFkB inh 4, HIF-2a inh -51 and C8 TRAIL sens 54*.
Cc1cc(C)c2c(=O)n3c(nc2c1)C(Cc1ccccc1)NC(=O)c1cc2ccccc2cc1-3 (centres undefined) was read as KKLEB tox -63*, iPSC survival up 0, CF NFkB inh 74*, HIF-2a inh -5 and C8 TRAIL sens 19.
CCOc1ccc(N2CC(C(=O)NCCc3ccc(F)cc3)CC2=O)cc1 (centres undefined) was read as KKLEB tox 2, iPSC survival up 2, CF NFkB inh -11, HIF-2a inh 13 and C8 TRAIL sens -16.
O=c1nccc(N/N=C/c2ccccc2O)[nH]1 was read as KKLEB tox 4, iPSC survival up 0, CF NFkB inh -4, HIF-2a inh -105 and C8 TRAIL sens 64*.
Screening O=C(CSc1nc(Nc2ccccc2)nc(N2CCOCC2)n1)NC1CCCCC1 returned KKLEB tox 7, iPSC survival up 0, CF NFkB inh 16, HIF-2a inh 16 and C8 TRAIL sens -12.
`O=C(Nc1cccc(-c2ccc(N3CCCCC3)nn2)c1)c1ccco1` gave KKLEB tox -12, iPSC survival up 0, CF NFkB inh -7, HIF-2a inh -138 and C8 TRAIL sens 81*.
`Nc1nc(N)c2c(ccc3nccc32)[nH]1` gave KKLEB tox 6, iPSC survival up 1, CF NFkB inh -34, HIF-2a inh 16, PPC-1+TRAIL kill 40 and C8 TRAIL sens 80*.
For CC(C)n1c(O)c(/C=C2\C=NN=C2c2ccccc2)sc1=S the results were KKLEB tox 8, iPSC survival up 0, CF NFkB inh 58*, HIF-2a inh 6, PPC-1+TRAIL kill 14 and C8 TRAIL sens 36.
`COc1cc(NCCCCCCN)c2ncccc2c1OC` gave KKLEB tox -18, iPSC survival up -2, CF NFkB inh 24, HIF-2a inh 6 and C8 TRAIL sens -12.
`O=C(Nc1ccc(N2CCOCC2)cc1)c1ccc(Cl)c(S(=O)(=O)N2CCCC2)c1` gave KKLEB tox -7, iPSC survival up 0, CF NFkB inh 8, HIF-2a inh 5 and C8 TRAIL sens 27.
For O=C(CNC(=O)C1COc2ccccc2O1)N/N=C\c1ccc(Cl)cc1 (centres undefined) the results were KKLEB tox -11, iPSC survival up 0, CF NFkB inh 12, HIF-2a inh 6, PPC-1+TRAIL kill 4 and C8 TRAIL sens -21.
For CCN1/C(=C/c2ccc3cc(C)ccc3[n+]2CC)Sc2ccc3sccc3c21 the results were KKLEB tox 10, iPSC survival up -1, CF NFkB inh -137, HIF-2a inh 27 and C8 TRAIL sens 94*.
For COc1cc(NCCCCC(C)N)c2nccc(C)c2c1 (centres undefined) the results were KKLEB tox 10, iPSC survival up -4, CF NFkB inh 45, HIF-2a inh 22 and C8 TRAIL sens 54*.
Screening Cc1[nH]c2ccccc2c1C1=CC(=O)C=CC1=O returned KKLEB tox -13, iPSC survival up -2, CF NFkB inh 74*, HIF-2a inh 16 and C8 TRAIL sens 2.
CCOc1ccc(CN2CCNC(=O)C2CC(=O)NCCN2CCOC2=O)cc1 (centres undefined) was read as KKLEB tox 3, iPSC survival up 0, CF NFkB inh 11, HIF-2a inh 6 and C8 TRAIL sens 21.
Screening CCCc1ccc(C(=O)N2CCN(c3ccccc3OCC)CC2)cc1 returned KKLEB tox 18, iPSC survival up 23*, CF NFkB inh 3, HIF-2a inh 3, PPC-1+TRAIL kill -8 and C8 TRAIL sens 0.
For COc1cccc(Nc2nc(N)nc(C(F)(F)F)n2)c1 the results were KKLEB tox -11, iPSC survival up 4, CF NFkB inh 27, HIF-2a inh -110, PPC-1+TRAIL kill 11 and C8 TRAIL sens 7.
`CN(C)c1ccc(/C=N/Nc2nncc3ccccc23)cc1` gave KKLEB tox -12, iPSC survival up -1, CF NFkB inh -39, HIF-2a inh -190 and C8 TRAIL sens 66*.
For CC1(S(=O)(=O)O)CC(=O)c2ccccc2C1=O (centres undefined) the results were KKLEB tox 28, iPSC survival up 0, CF NFkB inh 69*, HIF-2a inh 32 and C8 TRAIL sens -3.
O=C(CCc1nnc(C2(c3ccc(Cl)cc3)CCC2)o1)N1CCCC(O)C1 (centres undefined) was read as KKLEB tox -3, iPSC survival up 0, CF NFkB inh -26, HIF-2a inh 7 and C8 TRAIL sens 0.
`CC(=O)N1CCN(c2ccc(NC(=O)c3ccc4c(c3)OCO4)cc2)CC1` gave KKLEB tox -23, iPSC survival up 4, CF NFkB inh -1, HIF-2a inh 19, PPC-1+TRAIL kill 4 and C8 TRAIL sens -19.
Screening CN(C)CCCN(C(=O)COc1ccccc1)c1nc2ccc(F)cc2s1 returned KKLEB tox -20, iPSC survival up 0, CF NFkB inh -12, HIF-2a inh -12, PPC-1+TRAIL kill -5 and C8 TRAIL sens -5.
For COc1cc2c3nnc(-c4ccccc4)c-3cn(Cc3ccc(F)cc3)c2cc1OC the results were KKLEB tox -18, iPSC survival up -3, CF NFkB inh -213, HIF-2a inh 19, PPC-1+TRAIL kill 10 and C8 TRAIL sens 3.
Screening O=C(/C(C=Nc1cccc(C(F)(F)F)c1)=C(/O)c1ccco1)C(F)(F)F returned KKLEB tox -1, iPSC survival up -1, CF NFkB inh -14, HIF-2a inh -143, PPC-1+TRAIL kill 5 and C8 TRAIL sens -4.
`N#Cc1c(SCC(=O)Nc2nncs2)sc2c(O)cc(=O)[nH]c12` gave KKLEB tox -7, iPSC survival up 0, CF NFkB inh 7, HIF-2a inh 14 and C8 TRAIL sens 8.
Oc1c(Br)cc(Cl)cc1C=Nc1ccc(N2CCOCC2)cc1 was read as KKLEB tox 9, iPSC survival up 1, CF NFkB inh 30, HIF-2a inh 9, PPC-1+TRAIL kill 15 and C8 TRAIL sens -11.
Screening O=c1[nH]c2ccccc2cc1-c1nnn(-c2ccc(F)cc2)n1 returned KKLEB tox -13, iPSC survival up -4, CF NFkB inh -14, HIF-2a inh -161, PPC-1+TRAIL kill 50 and C8 TRAIL sens 62*.

From PubChem BioAssay
